Here are results for two molecules from PubChem BioAssay AID2687 (National Center for Advancing Translational Sciences (NCATS), 2010).

Structures are written as SMILES. Activity calls are given as the source filed them.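 Rule for the calls: active = potency half-maximal inhibitory concentration below 100 µM; inconclusive = dose-dependent response but potency above 100 µM; inactive = the rest.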

In this assay the target is Lysine-specific demethylase 4E (Homo sapiens) (UniProt B2RXH2). Kind of assay: AlphaScreen Assay for Inhibitors of Human Jumonji Domain Containing 2E (JMJD2E). As to conditions: recombinant JMJD2E, H3K9me3 peptide demethylation. The text has this: The fine interplay among methylation states of several lysine residues on the tails of histone proteins is a major determinant of the transcriptional state of the associated DNA coding regions and is commonly referred to as the histone code. Histone lysine demethylases catalyze the removal of methyl groups from methylated lysine sidechains on histones H3 and H4, thus antagonizing the reactions catalyzed by histone lysine methyltransferases. […] In search for novel inhibitors of JMJD2E demethylase, a member of the largest set of histone demethylases belonging to the Fe(II) and 2-oxoglutarate oxygenase (2OG) superfamily, we performed a quantitative high-throughput screen (Inglese 2006). See AID 2147 for details on the primary screen. The assay here is a secondary AlphaScreen screen used to validate follow-up compounds. References: Inglese, J., Auld, D., Jadhav, A., Johnson, R., Simeonov, A., Yasgar, A., Zheng, W. and Austin, C. […]
Lysine-specific demethylase 4E (Homo sapiens), sequence (B2RXH2 1-337 limits assumed): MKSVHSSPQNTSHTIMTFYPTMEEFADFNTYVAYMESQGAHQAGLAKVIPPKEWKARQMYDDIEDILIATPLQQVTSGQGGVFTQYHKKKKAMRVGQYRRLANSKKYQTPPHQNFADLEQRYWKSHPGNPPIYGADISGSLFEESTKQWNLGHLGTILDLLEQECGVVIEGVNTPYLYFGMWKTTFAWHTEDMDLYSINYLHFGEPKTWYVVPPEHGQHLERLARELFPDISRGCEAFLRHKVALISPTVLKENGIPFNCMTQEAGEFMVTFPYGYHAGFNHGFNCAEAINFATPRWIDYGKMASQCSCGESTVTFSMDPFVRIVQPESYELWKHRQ
Assay Buffer: 50 mM HEPES pH7.5, 0.01% Tween-20, 0.1% BSA (Cohn Fraction V; Sigma A7030) Peptide: biotin-[…](me3/2)STGGKA Antibody: Abcam Ab1220, Anti-H3K9Me2 Final concentration of components in enzyme reaction: JMJD2E 5 nM, Peptide 30 nM, […] L-Ascorbic Acid, […], DMSO 0.1% Alphascreen beads made up in the dark in assay buffer and pre-incubated for 1 hour in the dark. […] Read plate on BMG Labtech Pherastar FS
(In general: Alpha assays give light when donor and acceptor beads are brought close together.)
Regarding `O=S(=O)(Nc1ccc(O)c2ncccc12)c1ccccc1F`, the Potency was 435 nM (active).
For the molecule `Oc1ccc(CNc2cccc(F)c2)c2cccnc12`, the Potency was 1490 nM (active).
